The record followed here is PubChem BioAssay AID1347383 (Zoeller Lab, School of Medicine, Boston University, 2020).

The structures appear in SMILES notation. Activity calls are given as the source filed them.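 The calls were made as follows: active = cell survival after UV exposure 2 SD above solvent-only control wells at 10 µM, confirmed on one or two repeats; inactive = the rest.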

The nature of the experiment: protection of CHO cells from pyrene-fatty acid UV killing, primary screen, phospholipid biosynthesis inhibitor project, ZR-82 cells, Analyticon library, screen 2 (AID 1347383).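 Also: survival reflects blocked phospholipid synthesis cutting uptake of the phototoxic fatty acid; compound and fatty acid exposure 3 h then viability read next day.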 To be noted: ZR-82 CHO cells, CellTiter Blue, at 10 µM, peroxisome-deficient CHO-K1 variant, with DGAT-1, DGAT-2 and ACAT inhibitors.
For `CC1=C(CCCCC(=O)O)COC1=O`, the result was inactive.

Regarding `COc1ccc2cc3[n+](cc2c1OC)CCc1cc2c(cc1-3)OCO2`, the molecule was called inactive.

As for `O=C(O)CCC(=O)Cc1ccccc1`, the molecule was called inactive.

As for `COC(=O)C12OC1CCC1C3(C)CC(C4=CC(=O)OC4O)OC(=O)C3CCC12C` (stereo unspecified), the molecule was classed as inactive.

For the molecule `CC1(C)CCCC2(C)C(CO)C3CCC2C31` (stereo unspecified), the molecule was classed as inactive.

On to `O=C(O)c1cc(O)c2c(c1)C(=O)c1cc(O)cc(O)c1C2=O`, for which the result was inactive.

On to `COc1cc(C2CC(=O)c3c(O)cc(O)cc3O2)ccc1O` (stereo unspecified), for which the result was inactive.

In the case of `C=C(CO)C(=O)O[C@H]1CC(=C)[C@@H]2CC(=O)[C@H](C)[C@@H]2[C@H]2OC(=O)C(=C)[C@@H]21`, the molecule was classed as inactive.

As to `COc1ccc(C(O)C(C)O)cc1` (stereo unspecified), the molecule was called inactive.

As to `Nc1ccn(C2CC(O)C(CO)O2)c(=O)n1` (stereo unspecified), the result was inactive.

Consider `C#CC(O)COc1ccc(C(=O)O)cc1` (stereo unspecified), for which the outcome was inactive.

With `CCCCCCC1OC23OC1CCC2CCC(O)C3O` (stereo unspecified), the molecule was classed as inactive.

Take `O=C1c2ccc(O)cc2O[C@@H](c2ccc(O)c(O)c2)[C@@H]1O`: the call was inactive.

Take `COc1cc(O)cc2c1C(=O)CC(c1ccccc1)O2` (stereo unspecified): the molecule was called inactive.

Turning to `CCCCCCCC(=O)C(C)NC(=O)CCC(=O)O` (stereo unspecified), the molecule was classed as inactive.

Turning to `C=C1CCC2[C@@](C)(CO)CCC[C@]2(C)[C@H]1CC/C(C)=C/CO` (stereo partly specified), the molecule was classed as inactive.

Regarding `C=C1C[C@]23C[C@H]4C5[C@]6(C)CC(=O)C[C@]57C(C2C(O)[C@H]1C(O)C37)N4C6` (stereo partly specified), the outcome was inactive.

`CC1CCC2(C)C(CC(O)C(O)C23CO3)C1(C)CCC1=CC(O)OC1=O` (stereo unspecified): the outcome was inactive.

On to `COc1c(OC)c(O)c2c3c(cc4ccccc42)NC(=O)c13`, for which the call was inactive.

As to `COc1cc(CNC(=O)CCCCCCC(C)C)ccc1O`, the outcome was inactive.

In the case of `O=c1c(O)c(-c2ccc(O)c(O)c2)oc2cc(O)cc(O)c12`, the call was inactive.
